A short description of assay [1]: liver-stage malaria parasite growth inhibition, primary screen, cell-based, HepG2, luciferase luminescence, HepG2 viability (AID 624349; in the data active = parasite load remaining mostly below about 12%, no sharp cut-off; inactive = mostly above about 10%;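 also: 100% = mean of DMSO negative control wells on the same plate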). The following applies: P. berghei liver stage in HepG2, luciferase luminescence, concentration not given here; parasite load remaining: stronger effect = lower value; viability: measured here: HepG2 viability without parasites.
The nature of assay [2]: stimulators of nuclear beta-catenin in C2C12, primary screen, imaging, WNT3A-conditioned medium, mouse C2C12, NPC library (AID 1117326; in the data active = nuclear beta-catenin stimulation mostly above about 4.2%, no sharp cut-off; inactive = mostly below about 10%). To be noted: stronger effect = higher value.
Assay [3] in a line: stimulators of insulin release from INS-1E, primary screen, cell-based, 5 mM glucose, NPC library (AID 1117329;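 active = compound raises insulin release from rat beta cells at 5 mM glucose, no numeric limit stated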). The following applies: rat INS-1E insulin secretion, at 10 µM, stronger effect = higher value.
Assay [4] in a line: growth inhibition of GSK3B-pretreated HCT116 cells – cell-based, CellTiter-Glo, 0.2 to 20 µM (AID 1117336;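 active = compounds lowering colon cancer cell viability after pretreatment blocking the GSK3B kinase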). The following applies: HCT116 viability after GSK3B inhibitor, at 20 µM, stronger effect = higher value. In general terms: In ATP-based viability assays light output follows the ATP content of the culture.
A short description of assay [5]: inhibition of endothelial tube formation, primary screen, imaging, VEGF stimulated, CD31 staining, tube area, NPC library (AID 1117340;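 active = compound that reduces growth-factor-driven endothelial tube area in a mixed cell culture, no cutoff stated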). To be noted: VEGF-stimulated ADSC/ECFC co-culture, at 10 µM, stronger effect = higher value.
Assay [6] is described as follows: glucagon-like peptide 1 release enhancers, primary assay, NCI-H716 cell line, NPC library (AID 1117341;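 active = compound raises GLP1 secretion from the human gut endocrine cells, with no numeric limit stated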). The following applies: NCI-H716 cells, at 10 µM, stronger effect = higher value.
The nature of assay [7]: HCT116 colon cancer cell growth inhibition, primary screen, CellTiter-Glo luminescence, NPC library (AID 1117342;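 active = compounds that lower survival of HCT116 colon cancer cells in the luminescence readout, no numeric limit stated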). The following applies: at 20 µM (top of the series).
Assay [8] is described as follows: CellTiter-Glo luminescent readout of SW480 viability loss, NPC library primary (AID 1117343;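 active = compounds that lower viability of the colon cancer cells in the luminescence readout, with no numeric limit stated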). To be noted: CellTiter-Glo luminescence; at 20 µM (top of the series) unless noted.
Assay [9] is described as follows: decreased DLD-1 cellular survival, CellTiter-Glo luminescent readout, NPC compound collection, primary HTS (AID 1117346;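 active = compounds that lower survival of DLD-1 colon cancer cells in the luminescence readout, no cutoff given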). The following applies: DLD-1 viability, CellTiter-Glo luminescence; at 20 µM (top of the series).
Assay [10] in a line: differential killing of epithelial or mesenchymal cells, primary screen, imaging, PC-3E GFP, TEM4-18 mCherry, co-culture (AID 1345086;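 active = compounds killing one labelled cell type while sparing the other, by normalised counts and ratio limits, not self-fluorescent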;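 as to all read-outs here: cells exposed to compound for 72 h before imaging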;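 as to red/green cell ratio (normalised): normalised mesenchymal count divided by normalised epithelial count so high means epithelial killing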). The following applies: imaging cell counts, at 1 µM; for red/green cell ratio (normalised): actives lie on both sides, counts scaled to control wells, 1 = unselective.
A short description of assay [11]: sensitizers of A549 cells to miR-34 induction, primary screen, imaging, A549 dox-inducible miR-34, nuclei and caspase counts (AID 1347080). The following applies: A549 miR-34 inducible, Hoechst nuclei count, 48 h.
Assay [12] in a line: survival rescue of mitochondrial mutant cells in low glucose, primary screen, MELAS cybrids, Rieske KO mouse fibroblasts, CellTiter-Glo (AID 1508586;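 active = mean z-score across replicates of 1.96 or higher in either the MELAS or the Rieske mutant cell line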;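 also: z relative to plate mean and SD of compound and empty wells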).
For assay [13], the target named is NAD(+) hydrolase SARM1 (Homo sapiens) (UniProt Q6SZW1). As to the kind of experiment: SARM1 TIR NADase inhibitors, cell lysate, NAD-Glo luminescence (AID 1508614;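 active = compound whose remaining NAD level is above about 45 nM, limit read from the data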;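 also: higher remaining NAD means stronger inhibition of SARM1 NADase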). To be noted: SAM-TIR HEK293T lysate NADase, at 1 µM, stronger effect = higher value.
A short description of assay [14]: hESC survival regulators, cell-based (AID 493140; call rule not given here;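 also: cells exposed to compounds for four days before counting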). The following applies: human embryonic stem cell survival screen; stronger effect = higher value.
[15] abbreviates: measured here: epithelial PC-3E GFP cell survival.
Setting [16] is: measured here: mesenchymal TEM4-18 mCherry cell survival.
The mark [17] stands for this setting: stronger effect = lower value, cell number ratio, induced over uninduced.
Where [18] appears, read: measured here: relative caspase fold change +Dox/-Dox.
[19] abbreviates: measured here: total cells with miR-34 induction, stronger effect = lower value.
[20] abbreviates: measured here: total cells without miR-34 induction.
Setting [21] is: MELAS cybrid survival, CellTiter-Glo 48 h, stronger effect = higher value.
Where [22] appears, read: Rieske KO mouse fibroblast survival, CellTiter-Glo 72 h.

The structures appear in SMILES notation. “And” between values parts separate entries of the source, which are not always exact repeats. Equal values may be shown once. The source made the active and inactive calls.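 The calls were made as follows, unless noted: active = compounds whose cell count with miR-34 switched on is under 0.7 times the count with it off; inactive = the rest.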

As usually defined, the viability is a read-out of living cells in per cent, often relative to untreated cells.

Sequence of NAD(+) hydrolase SARM1 (Homo sapiens) (Q6SZW1 whole entry, looked up): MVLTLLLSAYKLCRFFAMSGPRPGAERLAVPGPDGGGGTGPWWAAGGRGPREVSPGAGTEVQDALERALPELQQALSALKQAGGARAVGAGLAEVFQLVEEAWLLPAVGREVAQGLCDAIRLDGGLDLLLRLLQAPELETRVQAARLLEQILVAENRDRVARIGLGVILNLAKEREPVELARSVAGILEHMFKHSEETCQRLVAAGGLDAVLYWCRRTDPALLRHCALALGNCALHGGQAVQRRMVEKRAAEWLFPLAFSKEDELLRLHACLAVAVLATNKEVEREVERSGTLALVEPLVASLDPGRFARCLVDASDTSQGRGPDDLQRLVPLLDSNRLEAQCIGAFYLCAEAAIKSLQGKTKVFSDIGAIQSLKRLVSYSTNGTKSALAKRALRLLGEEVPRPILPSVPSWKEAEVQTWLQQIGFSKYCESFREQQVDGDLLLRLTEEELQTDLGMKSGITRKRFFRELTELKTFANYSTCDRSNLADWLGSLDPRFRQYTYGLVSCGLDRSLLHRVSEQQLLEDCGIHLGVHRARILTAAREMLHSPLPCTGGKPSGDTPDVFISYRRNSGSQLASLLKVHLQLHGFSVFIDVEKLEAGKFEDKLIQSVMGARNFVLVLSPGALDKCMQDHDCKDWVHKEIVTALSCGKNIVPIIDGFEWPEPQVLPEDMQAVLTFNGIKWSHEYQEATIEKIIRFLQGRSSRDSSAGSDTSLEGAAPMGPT

As for `COc1cc(C(=O)N2CCOCC2)cc(OC)c1OC`, the parasite load remaining in assay [1] is 75.3% (inactive). Besides, the viability in assay [1] was 105%. The nuclear beta-catenin stimulation in [2] (at 10 µM) was 0.3% (inactive); in [2] (stimulation, at 2 µM) it was -0.7%. The insulin secretion stimulation in [3] was -1.8% (inactive). In addition, the viability decrease in assay [4] was 14.1% (inactive). For the same molecule, the tube area decrease in assay [5] was -2.8% (inactive). In addition, in assay [6], the GLP1 secretion stimulation is 6.1% (inactive). The inhibition of viability in [7] is -2.4% (inactive). For the same molecule, the viability decrease (inhibition) is 30.7% (inactive) in [8] and 20.1% (inactive) in assay [9]. The red/green cell ratio (normalised) in [10] is 1.06 (inactive). For the same molecule, the results for the normalised cell number in assay [10] (setting [15]) and in assay [10] (setting [16]) were 1.01 and 1.07, respectively. Also, the fold change in [11] (setting [17]) is 0.951 (inactive); in [11] (setting [18]) it was 1.55. The cell count in [11] (setting [19]) worked out at 11700; in assay [11] (setting [20]), 12300. The values for the z-score in [12] (setting [21]) and in [12] (setting [22]) were 0.673 (inactive) and 0.477, respectively. The remaining NAD in assay [13] is 10 nM (inactive).

With `O=C(CCCN1CCC(O)(c2ccc(Br)cc2)CC1)c1ccc(F)cc1`, the survival in assay [14] is 1.83 (inactive). For the same molecule, the parasite load remaining in assay [1] was 37.2% (inactive) and 72.5% (inactive) and 17.9% (inactive). Further, the viability in assay [1] was 92.9% and 75.9% and 90.4%. Also, the nuclear beta-catenin stimulation in assay [2] (at 10 µM) was 10.3% (inactive); in assay [2] (stimulation, at 2 µM) it was 1.8%. In addition, in [3], the insulin secretion stimulation is 5.6% (active). Further, the viability decrease in [4] is -4.9% (inactive). In addition, the tube area decrease in assay [5] is 24.2% (inactive). For the same molecule, the GLP1 secretion stimulation in assay [6] is 2.1% (inactive). Further, the inhibition of viability in assay [7] was 46.1% (inactive). For the same molecule, the viability decrease (inhibition) was 93.1% (active) in assay [8] and 54.3% (active) in [9]. Besides, the red/green cell ratio (normalised) in assay [10] is 0.73 (inactive). The normalised cell number in assay [10] (setting [15]) came to 1.27; in assay [10] (setting [16]) it was 0.93. Besides, the fold change in assay [11] (setting [17]) is 0.861 (inactive) and 0.851 (inactive); in [11] (setting [18]), 1.31 and 4.03. Moreover, the cell count in [11] (setting [19]) was 8070 and 10200; in assay [11] (setting [20]), 9380 and 12000. Moreover, the results for the z-score in assay [12] (setting [21]) and in assay [12] (setting [22]) were 0.333 (inactive) and 0.0415, respectively. Also, in [13], the remaining NAD is 10 nM (inactive).

Turning to `CN(C(=O)C(Cl)Cl)c1ccc(OC(=O)c2ccco2)cc1`, the survival in assay [14] was 6 (inactive). Further, the parasite load remaining in [1] is 89.8% (inactive) and 59.5% (inactive). Besides, the viability in assay [1] was 98.9% and 106%. Also, the nuclear beta-catenin stimulation in assay [2] (at 10 µM) was 16.4% (inactive); in [2] (stimulation, at 2 µM), 2.6%. For the same molecule, in assay [3], the insulin secretion stimulation was 0.3% (inactive). Moreover, in [4], the viability decrease was -11.8% (inactive). The tube area decrease in [5] is 13.6% (inactive). Besides, in assay [6], the GLP1 secretion stimulation is 0.9% (inactive). In addition, the inhibition of viability in [7] is -9.5% (inactive). For the same molecule, the viability decrease (inhibition) in [8] is 4.3% (inactive); in [9], -2.6% (inactive). Further, the red/green cell ratio (normalised) in [10] is 1.01 (inactive). Also, the normalised cell number is 0.98 in assay [10] (setting [15]) and 0.99 in assay [10] (setting [16]). For the same molecule, the fold change in assay [11] (setting [17]) is 0.855 (inactive) and 0.819 (inactive); in assay [11] (setting [18]) it was 1.35 and 4.27. For the same molecule, the cell count in assay [11] (setting [19]) was 9270 and 10300; in [11] (setting [20]), 10800 and 12500. The z-score in assay [12] (setting [21]) was 0.57 (inactive); in assay [12] (setting [22]) it was -0.472. The remaining NAD in assay [13] was 10 nM (inactive).

For the molecule `CN1CCC(=C2c3ccccc3CCc3cccnc32)CC1`, the nuclear beta-catenin stimulation in assay [2] (at 10 µM) was -2.3% (inactive); in assay [2] (stimulation, at 2 µM), -0.6%. Moreover, the insulin secretion stimulation in assay [3] was 9.4% (inactive). Moreover, the viability decrease in [4] was -3.7% (inactive). In [5], the tube area decrease is 15.1% (inactive). In assay [6], the GLP1 secretion stimulation was 2.5% (inactive). Besides, the inhibition of viability in assay [7] was -2.7% (inactive). Moreover, the viability decrease (inhibition) is 13.6% (inactive) in assay [8] and -0.2% (inactive) in assay [9]. The red/green cell ratio (normalised) in assay [10] is 0.76 (inactive). Also, the normalised cell number in [10] (setting [15]) was determined as 1.26; in assay [10] (setting [16]), 0.95. Also, the fold change in assay [11] (setting [17]) was 0.929 (inactive) and 0.835 (inactive); in assay [11] (setting [18]) it was 0.933 and 0.421 and 1.15. Further, the cell count in assay [11] (setting [19]) was 8510 and 8540 and 7120; in assay [11] (setting [20]), 9160 and 9200 and 8530. Moreover, the z-score in assay [12] (setting [21]) was -0.226 (inactive) and -0.309 (inactive) and -0.701 (inactive); in assay [12] (setting [22]), -0.00379 and -0.328 and -0.133. For the same molecule, the remaining NAD in assay [13] is 10 nM (inactive).

Source of the values: PubChem BioAssay.
